PABP1 MLLE inh: inhibitors of PABP1 MLLE–PAM2 peptide binding, primary screen, biochemical, fluorescence polarization, FITC-PAM2, GST-MLLE; Polyadenylate-binding protein 1 (Homo sapiens), P11940; inhibition, % at 20 µM; hit rate 0.36% among 360,000; AID 588489, 2011; in the data active = inhibition above about 35%, passing the limit was not always enough;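 note: plate controls were DMSO wells with GST-MLLE for no effect and wells lacking GST-MLLE protein for full effect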
PABP FP inh: PABP poly(A) RNA binding inhibitors, primary screen, biochemical, fluorescence polarization, uHTS; Polyadenylate-binding protein 1 (Homo sapiens), P11940; inhibition, % at 35 µM; hit rate 1% among 290,000;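 note: calls also rest on retests at 20 µM and on dose response follow-up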
eIF4H FP inh: human eIF4H binding inhibitors, primary screen, translation initiation inhibitor project, biochemical, uHTS, fluorescence polarization; inhibition, % at 35 µM; eIF4H fluorescence polarization binding assay; Eukaryotic translation initiation factor 4H (Homo sapiens), Q15056; hit rate 0.94% among 290,000;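 note: calls also rest on retests at 20 µM and on dose response follow-up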
eIF4E-4G inh: eIF4E–eIF4G protein interaction inhibitors, primary screen, biochemical, uHTS, TR-FRET, eIF4GI fragment. Eukaryotic translation initiation factor 4E (Mus musculus) + Eukaryotic translation …. TR-FRET eIF4E-eIF4GI(517-606) binding, 2 h. inhibition, % at 21.7 µM. hit rate 0.37% among 220,000;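 active = inhibition above about 30%, limit read from the data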;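 note: 0% = full FRET control wells and 100% = background wells lacking eIF4GI fragment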
PERK inhibitor: block of dimerizer-induced PERK translation repression, primary screen, PERK inhibitor project, CHO PERK-DD cells, SEAP luminescence, HTS. hit rate 0.17% among 220,000. Eukaryotic translation initiation factor 2-alpha kinase 3 (Homo sapiens), Q9NZJ5. inhibition, % at 5.6 µM. CHO PERK-DD fusion, SEAP luminescence translation reporter;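 active = inhibition above the mean inhibition of all tested compounds plus 3 SD, set separately per screening campaign, cut at about 2.9% in these data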;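 note: PERK kinase domain activated by AP20187 dimerizer at 100 nM; 0% = DMSO with dimerizer and 100% = rapamycin at 8.4 µM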
Starred values were filed as active, the others as inactive; ? = inconclusive; . = not tested or not shown; + = active, no number; [ ] = remark or other dose. Rows were chosen to be rich in hits. Some 1.6% of all compounds tested hit in one or more screens of this group. Unless noted, the rule behind the calls is not given here.

SMILES	PABP1 MLLE inh	PABP FP inh	eIF4H FP inh	eIF4E-4G inh	PERK inhibitor
Cc1ccc(S(=O)(=O)NCC(=O)OCCOc2cccc(Cl)c2)cc1	9	.	.	.	.
CNC(=S)Nc1cccc(S(=O)(=O)NCc2ccco2)c1	8	.	.	.	.
CCn1cc(S(=O)(=O)NCCc2ccc(F)cc2)cn1	-2	-4	10	.	.
Cc1ccc(-c2csc3ncnc(SCc4ccc(C(=O)O)cc4)c23)cc1	-11	86	95*	13	2
CCCCCCCCOC(=O)c1c(CSC(=N)N)n(C)c2cc(Br)c(OC(C)=O)cc12	0	-46	-36	-2	-1
Cc1nonc1NC(=O)CSc1nc(C23CC4CC(CC(C4)C2)C3)nc2ccccc12	0	9	-14	-9	0
COC(=O)C1=C(C)NC(=O)/C1=C\c1cc(C)n(-c2ccccc2C)c1C	-13	49*	57*	1	0
COc1cc(/C=C2/S/C(=N/S(=O)(=O)c3ccccc3)NC2=O)c([N+](=O)[O-])cc1OC	39*	63	22	2	0
COC(=O)c1ccc(Oc2nc(NC(C)C)nc(NC(C)C)n2)cc1	-2	-2	0	97*	-1
CC[C@]12c3[nH]c4cc(-c5ccco5)ccc4c3CCN1C(=O)[C@@H](CC(=O)NC(C)(C)C)C[C@@H]2C(=O)N1CCN(C(=O)c2ccco2)CC1	-23	.	.	.	.
O=C1/C(=C\c2ccc(Br)o2)SC(=Nc2ccccc2)N1c1ccccc1	9	12*	55*	6	0
O=C(c1coc(=O)c(Br)c1)N1CCC(C(O)(c2ccccc2)c2ccccc2)CC1	-22	6	6	5	1
CC1(OC(=O)CCc2ccccc2)C(=O)C=C2C=C(c3ccc(C#N)cc3)N(C3CCCC3)C=C2C1=O (stereo not drawn)	34	36*	59	-5	.
N#CC(c1nc2ccccc2nc1N1CCCC1)S(=O)(=O)c1ccccc1 (stereo not drawn)	23	?	?	1	0
Cc1cc2ncn(C(=O)c3cc(-c4ccccc4)nc4ccccc34)c2cc1C	11	50*	+	0	0
O=C(NC(NC(=S)Nc1c(Cl)cc(Cl)cc1Cl)C(Cl)(Cl)Cl)OCc1ccccc1 (stereo not drawn)	39*	2	-13	-1	0
CCOc1cc([C@@H]2C[C@H]3CN(c4ccccc4)C(=O)[C@]34CCCN24)ccc1OC	-30	0	57*	0	0
CCOC(=O)c1cnc2cc(-c3ccc(C)cc3)nn2c1C	-4	.	.	.	.
O=C(C=Cc1ccco1)c1ccco1	23	.	.	.	.
COc1ccc2oc(=Nc3cc(F)ccc3F)c(C(N)=O)cc2c1	12	73*	+	-8	1
CCOC(=O)c1ccc(S(=O)(=O)N2CCN(CC(O)COc3cccc(C(C)=O)c3)CC2)cc1 (stereo not drawn)	24	4	-8	.	.
CCOc1cc(C)nc(N2CCC(C(=O)NC3CC3)CC2)n1	0	.	.	.	.
COc1cc(C(C#N)N2CCOCC2)ccc1O (stereo not drawn)	7	2	4	-3	3.5*
CCN=C(N/N=C/c1ccc([N+](=O)[O-])cc1)SC	-62	30	-1	31*[fluorescence artefact?]	1
COc1ccc(C(=O)O)cc1NC(=S)NC(=O)/C=C/c1ccc(C(C)C)cc1	39*	-4	-4	.	.
SMILES	PABP1 MLLE inh	PABP FP inh	eIF4H FP inh	eIF4E-4G inh	PERK inhibitor
CCN(CC)CCNC(=O)c1cc(-c2ccc(Br)s2)nc2ccccc12	0	-15	-8	.	.
O=C(CSc1nc2ccc(Nc3nc(N4CCCC4)nc(N4CCCC4)n3)cc2s1)NCc1ccco1	-30	2	5	92*	-2
Cc1nn(-c2ccccc2)c(Cl)c1/C=N/Nc1ccc(S(=O)(=O)Nc2ccccc2C(=O)O)cc1[N+](=O)[O-]	-7	54*	92*	26	0
CC1CC1C(=O)Nc1ccc(S(=O)(=O)N2CCCCC2)cc1 (stereo not drawn)	-2	.	.	.	.
COC(=O)c1cc2n3ccccc3c(C)c(-c3ccccc3)c-2c1C(=O)OC	47*	124*	130*	6	-1
CC1(c2nnc(-c3ccccc3)o2)CC(c2ccncc2)=NO1 (stereo not drawn)	-8	-2	-6	97*	.
